Only some compounds are listed: those with a hit (about 6.6% of all), similar ones and a draw of the others.
KB-3-1 cytotox – KB-3-1 parental cell cytotoxicity; KB-3-1 viability, CellTiter-Glo ATP luminescence, 72 h; Potency, µM (series often up to 46.1 µM), actives largely listed as cytotoxic; AID 1347075; 400,000 compounds, 1.4% hits; also: nearly all actives have a fitted effect of over 60% in size
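Cytotoxicity in the drug-sensitive parental line KB-3-1 was scored as loss of CellTiter-Glo luminescence following 72 h incubation with compound. Values come from curve fitting of normalized concentration-response data.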
HepG2 tox – counter-screen for TGF-b inhibitors: cytotoxicity in HepG2 cells. HepG2 CAGA-GFP viability, ATP luminescence, 18 h. Potency, µM (titrated, usually from 46.1 µM), actives largely listed as cytotoxic. 410,000 compounds, 0.76% hits. AID 588856
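HepG2 CAGA-GFP cells (1000/well, DMEM with 1% FBS) received compound, then TGF-beta at 500 pg/mL final, and were incubated 18 hours at 37 degrees C. Viability was read by CellTiter-Glo luminescence. Media-only wells were set as complete cell-killing and DMSO as no toxicity.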
TGFb inhibitor – blocks TGF-b signaling. 410,000 compounds, 1.2% hits. HepG2 CAGA-GFP TGF-b/SMAD3 reporter, GFP fluorescence, 18 h; TGF-beta stimulated, 500 pg/mL final. Potency, µM (series often up to 46.1 µM), most hits filed as inhibitors; also: nearly all actives have a fitted effect of over 65% in size
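HEPG2 CAGA-GFP, 1000 cells/well; 2 h settle, 37 C; cpd via pin tool; TGF-b 500 pg/mL final; 18 h, 37 C; GFP imaging ex488/em500-530; %Activity normalised to -TGF-b and +DMSO controls; CRC fit, curve class.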
KB-V1 cytotox – kills drug-selected multidrug resistant KB-V1 cells. KB-V1 MDR cells viability, CellTiter-Glo, 72 h. Potency, µM (doses to about 46.1 µM), actives largely listed as cytotoxic. 400,000 compounds, 3.4% hits. AID 1347076; also: nearly all actives have a fitted effect of over 60% in size
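KB-V1 cells (P-gp-expressing MDR subline of KB-3-1) in phenol-red-free DMEM with 10% FBS were exposed to library compounds over a concentration series for 72 h at 37 degrees C. Viability read by CellTiter-Glo luminescence; concentration-effect curves fitted after normalization.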
HT1080NT lethal – kills 2HG-producing HT-1080-NT fibrosarcoma cells; HT-1080-NT fibrosarcoma viability, CellTiter-Glo ATP luminescence, 48 h; Potency, µM (series often up to 46.1 µM), actives largely listed as cytotoxic; 360,000 compounds, 1.6% hits;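 also: NT is the 2HG producing partner of a matched IDH1 knockdown line; nearly all actives have a fitted effect of over 55% in size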
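Read-out is CellTiter-Glo luminescence after 10 minutes at room temperature, following 48 hours' compound treatment of HT-1080-NT cells (750 cells/well, RPMI, 5% FBS, 37 degrees C).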
HT1080 IDH1KD tx – kills HT-1080 cells with IDH1 knockdown | 360,000 compounds, 2% hits | Potency, µM (doses to about 46.1 µM), hits mostly cytotoxic | HT-1080 IDH1 knockdown viability, ATP luminescence, 48 h | AID 686971
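% activity derives from luminescence (CellTiter-Glo), normalised to DMSO and no-cell wells. HT-1080-IDH1KD cells, 750/well, had 48 h compound exposure at 37 °C.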
Numbers stand for hits; n = inactive; u = inconclusive; x = not tested or not shown. Calls follow the shape of the dose curve; as a rule, active = well fitted curve in the direction sought with a large enough effect; inconclusive = small, poorly fitted or top-dose-only effect, or another doubt; inactive = no such curve, though single readings can be large; an effect the other way counts as inactive or inconclusive.

SMILES	KB-3-1 cytotox	HepG2 tox	TGFb inhibitor	KB-V1 cytotox	HT1080NT lethal	HT1080 IDH1KD tx
O=C(Nc1ccc2c(c1)OCCO2)N1CCN(c2ccc(F)cc2)CC1	u	n	n	21µM	n	n
COc1ccc(NC(=O)CN2C(=O)C3(SCC(=O)N3c3cccc(OC)c3)c3ccccc32)cc1 (configuration not stated)	n	n	n	n	x	x
Cc1ccc(Cn2c(SCc3ccc(C(=O)N4CCCCC4)cc3)nc3ccncc32)cc1	x	n	11µM	x	x	x
COc1cc(C(=O)NCCc2sc(-c3cccc(F)c3)nc2C)cc(OC)c1OC	n	n	n	n	x	x
O=C(Nc1ccc2sccc2c1)Nc1nnc(-c2ccncc2)s1	n	x	x	n	x	x
CCCCNC(=S)N(C)/N=C/c1ccc(OCc2ccc(C(=O)OC)cc2)c(OC)c1	n	n	n	13µM	n	n
CCOC(=O)C(C)N1C(=O)S/C(=C\c2ccc(-c3ccccc3C(=O)O)o2)C1=O (configuration not stated)	n	n	n	n	n	n
CCOCCCNC(=O)c1ccc(C2SCC(=O)N2Cc2ccccc2)cc1 (configuration not stated)	n	n	n	5.8µM	n	n
CCOC(=O)c1c(C)[nH]c(C)c1C(=O)CSc1nc2ccccc2c(=O)n1-c1ccc(Cl)cc1	u	n	u	10.3µM	n	u
Cn1c(-c2ccc(Cl)cc2)ccc(C#N)c1=O	u	n	n	5.8µM	n	n
CC1COC(Cn2c3ccccc3c3ccccc32)O1 (configuration not stated)	n	n	n	n	u	u
Cc1ccc(NC(=O)C2CCCN(S(=O)(=O)c3c(C)n[nH]c3C)C2)c(C)c1 (configuration not stated)	n	n	n	n	x	x
COc1ccccc1-c1cc(C(=O)NCc2ccc(F)cc2)no1	n	n	n	16.4µM	n	u
CCCOc1ccc(OCC(=O)c2[nH]c(C)c(C(C)=O)c2C)cc1	u	n	n	2.9µM	n	u
COCCNC(=O)CCc1c(C)n(C)c2cc(-c3cc(OC)c(OC)c(OC)c3)nn2c1=O	x	n	n	x	x	x
Cc1ccc(S(=O)(=O)N2CCC(c3ccncc3)CC2)c(C)c1	21µM	n	u	n	x	x
Cc1cccc2c1NC(=O)C2(c1ccc(O)cc1)c1ccc(O)cc1	n	n	n	n	0.0082µM	0.0082µM
CNCc1ccccc1Sc1cccc2ccccc12	u	n	u	14.6µM	n	n
Cc1cc(C(=O)N/N=C/c2ccc3c(c2)OCO3)c2ccccc2n1	2.59µM	n	n	u	u	4.11µM
CC1(C(=O)NCc2ccco2)Cc2c(-c3cccc(C(F)(F)F)c3)ccnc2O1 (configuration not stated)	6.5µM	n	n	u	u	u
COC(=O)c1cn(CC(=O)Nc2ccc(F)cc2)c2ccccc12	n	n	n	n	n	n
O=C(Nc1ccc(-c2nc3cc(Cl)ccc3o2)cc1)C1CCCO1 (configuration not stated)	n	n	n	10µM	n	n
CCOc1ccc(NC(=O)Cn2c3ncccc3c(=O)n2-c2ccc(CC)cc2)cc1	x	n	n	x	x	x
COc1ccc(CCNC(=O)C2CCCN(Cc3nc(-c4ccccc4C)oc3C)C2)cc1OC (configuration not stated)	n	n	n	16µM	n	n
CN(C(=O)CSc1nc2ccc(NC(=O)CCc3ccccc3)cc2s1)c1ccccc1	u	n	u	u	x	x
SMILES	KB-3-1 cytotox	HepG2 tox	TGFb inhibitor	KB-V1 cytotox	HT1080NT lethal	HT1080 IDH1KD tx
CC(C)C(=O)Nc1nc(-c2ccc(S(=O)(=O)N3CCOCC3)cc2)cs1	x	n	n	x	n	n
CCOC(=O)N1CCN(Cc2nc(N)nc(Nc3ccc(OC)cc3)n2)CC1	n	n	n	n	n	u
CN(Cc1ccccc1)C(=O)c1c[nH]c2ccc(S(=O)(=O)Nc3ccccc3F)cc2c1=O	n	n	n	n	x	x
COC(=O)c1sccc1NC(=O)c1cc2c(s1)CCCC2	n	n	n	15µM	n	n
CCOC(=O)C1=CCN(S(=O)(=O)c2cccc(Cl)c2)C1c1ccccc1 (configuration not stated)	n	n	u	18µM	n	n
Cn1nnnc1SCCCNCc1cc(Br)ccc1OCc1ccccc1F	n	n	u	n	x	x
CN(c1ccc(C(=O)N2CCOCC2)cc1[N+](=O)[O-])C1CCCCC1	n	n	n	23µM	n	n
CC(C)c1cccc(C(C)C)c1NS(=O)(=O)c1cccs1	n	n	n	n	x	x
CCOC(=O)N1CCC(N2CCN(c3cc(C)ccc3C)CC2)CC1	n	n	n	23µM	n	n
COc1ccc(OCCN2CCC(C(=O)NC(c3ccc(F)cc3)c3ncccc3C)CC2)cc1 (configuration not stated)	n	n	n	n	u	u
COc1ccc(NC(=O)CC2C(=O)N(C)C(=S)N2CCc2ccccc2)cc1 (configuration not stated)	u	n	n	10.3µM	n	n
COc1ccc(CCn2c3c(c(=O)[nH]c2=S)CN(c2ccccc2)CN3)cc1OC	x	x	x	x	n	n
Oc1ccc(Cl)c2cccnc12	u	10µM	7.1µM	u	n	n
CCc1ccc(C(=O)N2CCC(c3nc(-c4ccc(S(=O)(=O)N5CCCC5)cc4)no3)CC2)cc1	x	n	u	x	x	x
COc1cccc(N2CCN(C(=O)c3cnn(-c4ccccc4Cl)c3C3CCN(C(=O)OC(C)(C)C)CC3)CC2)c1	n	n	u	n	x	x
CCOC(=O)C1=C(N)Oc2cc(O)ccc2C1c1ccc(C)cc1 (configuration not stated)	n	n	u	u	u	21µM
[O-][n+]1onc2c1CCc1c-2nn(-c2ccccc2Cl)[n+]1[O-]	u	n	u	u	u	11.2µM
CCCc1c(-c2cccc(Cl)c2)ncn1CCc1ccccc1OC	u	x	x	14.6µM	u	u
COc1cc(-c2coc3c(C(=O)NCc4ccncc4)cccc23)ccc1O	n	n	n	u	n	n
Cc1ccc(CSc2cn(CC(=O)N3CCCCC3)c3ccccc23)cc1	x	n	u	x	x	x
Cc1[nH]n(-c2ccc([N+](=O)[O-])cc2)c(=O)c1C=NCCN1CCN(C(=O)c2ccc(Br)cc2)CC1	u	7.1µM	n	n	u	u
COc1ccc(-c2csc(NC(=O)c3c(C)noc3C)n2)cc1OC	n	n	n	n	n	n
CN(C)c1ccc(NC(=O)CSC2=Nc3ccccc3C3=NC(CC(=O)NCc4ccccc4)C(=O)N23)cc1 (configuration not stated)	n	n	u	n	x	x
CC(C)OC(=O)c1cn(-c2ccccc2)nc1-c1ccc2c(c1)OCCO2	n	n	n	7.3µM	n	n
CC(C)(C)n1ncc2c(=O)n(Cc3ccc(F)c(F)c3F)cnc21	x	n	n	x	x	x
CN1CCN(c2nc(-c3ccccc3O)nc3ccccc23)CC1	n	n	n	n	n	n

Screening results (PubChem BioAssay)
